# Measurements as given in PubChem BioAssay AID1671192 (National Center for Advancing Translational Sciences (NCATS), 2021).
# Inconclusive results are not listed. Active and inactive are the calls of the source. The call rests on the fitted dose curve; in most records, active means well fitted curve in the direction sought with a large enough effect; inconclusive means small, poorly fitted or top-dose-only effect, or another doubt; inactive means no such curve, though single readings can be large or run the other way.
# Target: Polyunsaturated fatty acid lipoxygenase ALOX15 (Homo sapiens) (UniProt P16050)
# Test: Counterscreen qHTS for inhibitors of human arachidonate 12S-lipoxygenase (ALOX12): ALOX15 Assay; further: 0% is about no effect
# Conditions: purified ALOX15 enzyme activity; series mostly up to 110 µM; activity change, negative = inhibition: at the top concentration
# Description: Assay Provider: Theodore R. Holman Ph.D.
# University of California, Santa Cruz, California
# Human lipoxygenase 12hLO is a member of the closely related lipoxygenase family of enzymes which catalyze the site-specific oxidation of arachidonic acid to various hormone precursor molecules and as such is a candidate for drug development in a variety of disease areas, such as cancer and inflammation. Inhibition of 12hLO activity was screened by utilizing arachidonic acid as a substrate. The extent of hydroperoxide product formation was measured by a secondary chromogenic reaction in which xylenol orange (XO, Sigma-Aldrich, cat. number 39,818-7) reacts with the ferric ions produced from the reaction between the hydroperoxide and ferrous ions. The Fe (III)-XO complex is characterized with red-shifted absorbance at 560 nm. A purified preparation of human 12hLO was supplied by Dr. Holman laboratory, University of California, Santa Cruz.
# An assay against arachidonate 15-lipoxygenase (ALOX15) was developed to assess selective inhibition against ALOX12. Desired compounds would show potent inhibition against ALOX12 and minimal to no inhibition against ALOX15.
# SEQUENCE No. (e.g., 1, 2, 3, etc.); PARAMETER (e.g., Cells, Incubation, Reagent, etc.); VALUE; DESCRIPTION
# 1; Enzyme; 3 uL; 40 nM ALOX15 (15hLO-1) enzyme solution dispensed in 1536-well Greiner black, clear bottom plates.
# 2; Compound; 23 nL; compounds and controls were added.
# 3; Incubate; 15 min; room temperature.
# 4; Substrate; 1 uL; 50 uM arachidonic acid (final concentration).
# 5; Incubate; 30 min; room temperature.
# 6; Reagent; 4 uL; Fe-XO solution was added to each well.
# 8; Incubation; 30 min; room temperature
# 9; Detector; absorbance; Read 1 at 405 nm absorbance using ViewLux (PerkinElmer) CCD imager.
# 10; Detector; absorbance; Read 2 at 573 nm absorbance using ViewLux (PerkinElmer) CCD imager.
# NOTES (numbers refer to sequence above)
# 1; 40 nM ALOX15 (final concentration) in buffer solution (25 mM Hepes, 0.01% Triton X-100, pH 7.5) was dispensed in columns 1, 2, 5 - 48. Column 1 is neutral (100% activity). Buffer only was dispensed in columns 3 and 4 as no enzyme negative controls. The plates were covered with metal lids with gas-exchange holes.
# 2; Compounds were pin transferred via a Kalypsys Pin Tool (Wako USA) in column 5 - 48. Control compound was transferred in column 2, titration of nordihydroguaiaretic acid (NDGA, Sigma-Aldrich, N5023) with top concentration of 10 mM in DMSO then 1:2 dilution in duplicate. Dilution factor of 23 nL into 4 uL final assay volume.
# 3; Covered assay plates were incubated for 15 min at room temperature.
# 4; Substrate was added to start the reaction; 50 uM arachidonic acid (Sigma-Aldrich, St. Louis, MO) was dispensed throughout the plate.
# 6; Chromogenic detection reagent solution (divalent iron/xylenol orange, Fe-XO) was added to each well: 200 uM xylenol orange, 300 uM ferrous ammonium sulfate prepared freshly in 50 mM sulfuric acid.
# 9, 10; Two absorbance readouts were obtained at 405 nm and at 573 nm using a ViewLux high-throughput CCD plate imager (PerkinElmer). The 573 to 405 (Read 2 / Read 1) absorbance ratio was used to compute reaction progress.
# Polyunsaturated fatty acid lipoxygenase ALOX15 (Homo sapiens), sequence (P16050 whole entry, looked up): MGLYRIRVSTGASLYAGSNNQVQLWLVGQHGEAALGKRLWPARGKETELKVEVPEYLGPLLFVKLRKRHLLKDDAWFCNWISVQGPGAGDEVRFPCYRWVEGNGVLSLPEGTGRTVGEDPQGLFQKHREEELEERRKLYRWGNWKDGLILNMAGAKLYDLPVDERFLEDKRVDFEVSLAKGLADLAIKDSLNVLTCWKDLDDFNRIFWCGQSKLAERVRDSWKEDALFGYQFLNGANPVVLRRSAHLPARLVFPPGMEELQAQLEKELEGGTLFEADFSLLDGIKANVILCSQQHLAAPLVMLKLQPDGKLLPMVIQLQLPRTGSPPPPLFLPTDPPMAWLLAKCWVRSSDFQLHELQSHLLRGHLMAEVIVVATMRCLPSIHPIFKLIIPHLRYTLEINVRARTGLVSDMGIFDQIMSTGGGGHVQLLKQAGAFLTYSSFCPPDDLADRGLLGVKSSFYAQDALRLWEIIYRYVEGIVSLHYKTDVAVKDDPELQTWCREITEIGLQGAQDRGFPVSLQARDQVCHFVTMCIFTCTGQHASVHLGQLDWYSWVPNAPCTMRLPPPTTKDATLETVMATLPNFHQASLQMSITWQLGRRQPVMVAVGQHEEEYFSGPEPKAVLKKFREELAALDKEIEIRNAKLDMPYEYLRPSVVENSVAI
Compound,"activity change, negative = inhibition",outcome
O=C(N1CCCCC1)N1CCN(c2ccc(Cl)nn2)C(=O)C1,-15.7% [at 146 µM] (inactive),
Cc1ccsc1CN1CCC2(Cc3ccccc3CNC2=O)C1 (stereo not given),11.6% [at 146 µM] (inactive),
O=c1n(-c2ccc(Cl)cc2)nc2n1CCN([S+](=O)([O-])c1ccccc1)C2,-12.1% (inactive),
CCN(c1ccc2c(c1)OCO2)C1CN(C(=O)OC(C)(C)C)C1,-26.4% [at 146 µM] (inactive),
Nc1ccc(CN2CCCC3(Cc4ccccc4CNC3=O)C2)cc1 (stereo not given),5.49% [at 146 µM] (inactive),
CC(=O)NC1CC2(CCN(C(=O)CCCNC(=O)OC(C)(C)C)CC2)Oc2ccccc21 (stereo not given),7.33% (inactive),
NCC(=O)N1CCC2(CC1)CN(C(=O)Cc1cccc(Cl)c1)CCO2,-12.9% (inactive),
CC[C@@H](Nc1ncnc2c1CN(C1CCCNCC1)C(=O)CN2C)c1ccccc1 (stereo not given in full),-14.8% (inactive),
CSc1ccc(-c2ccccc2C=O)cc1,-21.2% [at 233 µM] (inactive),
O=C(N1CCOCC1)N1CCC(c2nnc3n2CCNC3)CC1,2.12% (inactive),
CN1CC(=O)N(C2CCCNC2)Cc2c(NC3CCCCCC3)ncnc21 (stereo not given),-19% (inactive),
CC(C)(C)OC(=O)N1CC(Nc2ccc(O)cc2)C1,,inactive
Cc1ccc2nc(C3CCN(Cc4ccc(-c5cccs5)cc4)CC3)[nH]c(=O)c2c1,-12% (inactive),
O=C1NCc2ccccc2CC12CCCN2Cc1ccc(OC(F)(F)F)cc1 (stereo not given),-12.6% (inactive),
O=S1(=O)CCCN1C1CCN(Cc2cccc3ccccc23)CC1,5.45% [at 146 µM] (inactive),
COCCCNC(=O)c1cc(C2CC2)nc2c1c(C1CCCN1)nn2-c1ccccc1 (stereo not given),0.477% (inactive),
O=C1NCc2ccccc2CC12CCN(Cc1ccccc1OC(F)(F)F)C2 (stereo not given),-5.04% (inactive),
O=C(c1ccc2c(c1)OCO2)N1CCC2(CC1)C(=O)Nc1ccccc12,1.58% [at 146 µM] (inactive),
CN1CC(=O)N(C2CCCNCC2)Cc2c1ncnc2N1CCCC(CO)C1 (stereo not given),-0.719% (inactive),
COc1ccc(-c2nc(C3CC3)nc3c2CCN(Cc2ccc(C#N)cc2)CC3)cc1,29.1% (inactive),

Compound,"activity change, negative = inhibition",outcome
Cc1ccc(C(=O)N2CCn3c(nnc3C3CCNCC3)C2)cc1,-0.421% [at 146 µM] (inactive),
COc1ccc(-c2nc(C3CC3)nc3c2CN(C(=O)c2ccccc2OC)CC3)cc1,-21.2% (inactive),
O=[S+]([O-])(c1ccncc1)c1nnn2c1nc(NCc1ccc(F)cc1)c1ccccc12,-0.991% (inactive),
COc1ccccc1C(=O)N1CCc2nc(C3CC3)nc(-c3ccc(Cl)cc3)c2C1,-18.6% (inactive),
COc1cccc(O)c1CN1CCCC12Cc1ccccc1CNC2=O (stereo not given),-14.9% (inactive),
CN1CC(=O)N(C2CCNCC2)Cc2c1ncnc2N(C)Cc1ccc(F)cc1,-13.5% (inactive),
CCCN1CCCC2(Cc3ccccc3CN(C(=O)Cc3ccccc3)C2)C1 (stereo not given),-27.1% (inactive),
C[S+](=O)([O-])N1CC2(CCN(Cc3ccc(Cl)cc3)C2)Cc2ccccc21 (stereo not given),-31.4% [at 146 µM] (inactive),
O=C1NCc2ccccc2CC12CCN(Cc1cccc(C(F)(F)F)c1)C2 (stereo not given),-18.5% (inactive),
O=C1NC(=NC2CCCC2)C2(CCCN([S+](=O)([O-])c3cccc(C(F)(F)F)c3)C2)N1c1cc(F)cc(F)c1 (stereo not given),-2.92% (inactive),
Cn1ncc2c(C(=O)NCCc3ccc(Cl)cc3)cc(-c3ccc([S+](C)(=O)[O-])cc3)nc21,-20.8% (inactive),
O=C(c1ccccc1)N1Cc2ccccc2CC2(CCN(CC3CCNC3)C2)C1 (stereo not given),5.43% (inactive),
O=C(c1ccccn1)N1CCn2c(nn(-c3ccc(Cl)cc3)c2=O)C1,-10.8% (inactive),
O=Cc1cccc(N2CCN(C(=O)c3ccc4c(c3)OCO4)CC2=O)c1,-7.4% [at 146 µM] (inactive),
CC(=O)N1CCn2cc(C(=O)N3CCOCC3)nc2C1,-15.5% [at 146 µM] (inactive),
O=C(O)CCCC(=O)N1Cc2ccccc2CC2(CCCN2Cc2ccccc2)C1 (stereo not given),-13.6% (inactive),
COc1ccc(-n2nc3n(c2=O)CCN(C(=O)c2ccccn2)C3)cc1,-10.8% [at 146 µM] (inactive),
Cn1cccc1CN1CCCCC12Cc1ccccc1CNC2=O (stereo not given),242% [at 146 µM] (inactive),
O=[S+]([O-])(c1ccc(Br)cc1)c1nnn2c1nc(NCc1ccc(F)cc1)c1ccccc12,-20.2% (inactive),
c1ccc(NCCN2CCCC2)cc1,-6.97% [at 233 µM] (inactive),
